Data on six compounds can be found in PubChem BioAssay (NCATS).

Assay [1] is described as follows: AP1 Signaling Pathway (AID 357).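 Further: ME-180 reporter cells stimulated with EGF at its EC50 level; on the % scale 0 is the no-effect control and ±100 the full control effect.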 The conditions noted are these: ME-180 AP-1-bla reporter, EGF-induced, beta-lactamase ratio, 5 h; at 17.2 µM (top of the series) unless noted. The gist of the method:
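Cells are seeded overnight, exposed to compound titrations and an EC50 level of EGF for 5 hours at 37 °C, then loaded with CCF4 dye for 2.5 hours. Beta-lactamase activity under the AP-1 element is read as a blue/green ratio.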

Assay [2] is described as follows: NFAT Signaling Pathway (AID 444).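 Further: carbachol stimulus at about its EC50 of 1 µM final; on the % scale 0 is the no-effect control and ±100 the full control effect.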 The conditions noted are these: Jurkat NFAT-bla M1, carbachol, beta-lactamase ratio, 5 h; at 17.2 µM (top of the series) unless noted. The essentials:
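Read-out: CCF4 FRET ratio (460 nm/530 nm) after 1 h RT dye loading, used for %activity and AC50 from titration series. Cells: Jurkat NFAT-β-lactamase/M1 line, treated with compound plus 1 uM carbachol for 5 h, 37 °C.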

Assay [3] can be described thus: Stat Signaling Pathway (AID 446).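 Further: ME-180 cervical cancer cells given 40 pM IL-6 alongside compound; SIE-controlled beta-lactamase reporter measured as 460/530 nm FRET emission ratio; on the % scale 0 is the no-effect control and ±100 the full control effect.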 The conditions noted are these: ME-180 SIE beta-lactamase reporter, IL-6 stimulated, 5 h; at 17.2 µM (top of the series) unless noted. The gist of the method: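 Screening format detects activators and inhibitors alike: ME-180 SIE-bla cells stimulated at 40 pM IL-6 for 5 hrs with compound, then dual-emission beta-lactamase read at 405 nm excitation.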

Assay [4] has as its target Glucocorticoid receptor (Homo sapiens) (UniProt P04150). Briefly: GR-GFP Redistribution (AID 450;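 active means compounds whose dose series gives a full or clear partial fitted curve of increased nuclear translocation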; further: potency means the concentration at half of the fitted maximal effect).
The target is the same in assay [5]. Briefly: GR-EFC Redistribution (AID 451; calls by dose curve; further: potency means the concentration at half of the fitted maximal effect). The conditions noted are these: CHO-K1 GR-EFC translocation, beta-gal luminescence, 2 h. The essentials:
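Translocation of GR-ED fusion to nuclear EA restores b-gal, read by luminescence after 1 h room-temperature detection. Engineered CHO-K1 biosensor cells, 1,000/well, exposed 2 h at 37 C to titrations up to 46 uM final.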

For assay [6], the target named is Mitogen-activated protein kinase 10 (Mus musculus) (UniProt Q61831). Briefly: JNK3 AlphaScreen Assay (AID 530).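 Further: kinase came from lysate of stimulated human HepG2 cells; signal reports phosphorylation of biotinylated GST-cJun 1-79 at Ser73 with 10 µM ATP; on the % scale 0 is the no-effect control and ±100 the full control effect.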 The essentials: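 Room-temperature AlphaScreen kinase assay; pre-activated HepG2 lysate as JNK3 source, biotin-GST-cJun(1-79) substrate, 10 uM ATP, compound 15 min preincubation.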
A general note: Bead proximity is the source of the signal in Alpha formats.

Assay [7] concerns the target 3',5'-cyclic-AMP phosphodiesterase 4B (Homo sapiens) (UniProt Q07343). Briefly: qHTS Assay for Inhibitors of PDE-IV (AID 607; active means well fitted activation curve with a large enough effect in the main read-out, with a control signal flat, not every such curve was filed as active; further: % of control where 0% means no effect). The essentials:
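The readout is membrane depolarisation from a cAMP-sensing CNG channel, detected with a potential dye at ex 535/em 590. Cells were HEK293-derived (endogenous PDE-IV) at 1000 cells/well, titrated up to 22.9 uM final.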

Assay [8] has as its target Cytochrome P450 3A4 (Homo sapiens) (UniProt P08684). Nature of the assay: qHTS Assay for Activators of Cytochrome P450 3A4 (AID 885; active means well fitted curve in the direction sought with a large enough effect; an effect the other way counts as inactive or inconclusive; further: nearly all actives have a fitted effect of over 65% in size). The gist of the method:
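Steps: enzyme/substrate mix dispensed; compound added, 10 min RT; NADPH regeneration solution added, 60 min RT; luciferin detection buffer stops reaction; 20 min later luminescence measured.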

A short description of assay [9]: qHTS Assay for Identification of Small Molecule Antagonists for NFkB Signaling Pathway (AID 895; active means well fitted inhibition curve with a large enough effect in the signal ratio, with a control signal flat, not every such curve was filed as active; the % refers to the signal ratio; further: potency means the concentration at half of the fitted maximal effect). The essentials:
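Beta-lactamase reporter read-out (460 and 530 nm emission ratio, 405 nm excitation, 2 hrs substrate loading RT) after 5 hr stimulation with 10 pM TNF alpha in compound-treated NFkB-bla ME-180 cells in low-serum medium.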
For orientation: Quantitative high-throughput screening tests each substance at several concentrations.

Assay [10] can be described thus: qHTS Assay for Identification of Small Molecule Agonists for Thrombopoietin (TPO) Signaling Pathway (AID 917; active means well fitted curve in the direction sought with a large enough effect; an effect the other way counts as inactive or inconclusive; further: on the % scale 0 is the no-effect control and ±100 the full control effect). The gist of the method:
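Murine Ba/F3 cells stably expressing human TPO receptor and a Glycoprotein IIb promoter–luciferase reporter were IL-3-starved overnight, then treated with compounds plus TPO (26 pM final, its EC50) for 24 hrs at 37 C; luminescence was read.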

For assay [11], the target named is Pyruvate kinase (Leishmania mexicana) (UniProt Q27686). Nature of the assay: qHTS Validation Assay for Inhibitors of Leishmania Mexicana Pyruvate Kinase (AID 945; active means well fitted curve in the direction sought with a large enough effect; an effect the other way counts as inactive or inconclusive;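 further: 0% = DMSO only neutral control wells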). The gist of the method:
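LmPYK E451W 0.2 nM; 0.5 mM PEP, 0.1 mM ADP, 7 mM MgCl2, 50 mM KCl, imidazole pH 7.2, 0.01% Tween 20, 0.05% BSA; 1 h RT; PKLight luminescence; DMSO-normalized.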

Assay [12] has as its target Pyruvate kinase PKM (Homo sapiens) (UniProt P14618). Nature of the assay: qHTS Assay for Activators of Human Muscle Pyruvate Kinase (AID 954; active means well fitted curve in the direction sought with a large enough effect, not every such curve was filed as active;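 further: 0% = uninhibited enzyme and -100% = no enzyme or full thiadiazolimine inhibition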). The essentials:
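Reaction: 0.1 nM purified PKM2 with 0.5 mM phosphoenolpyruvate and 0.1 mM ADP, room temperature, 1 h. Readout: luciferase-based ATP luminescence after stop reagent. Activators judged against a 0.3 nM enzyme column.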

The target of assay [13] is Alpha-galactosidase A (Homo sapiens) (UniProt P06280). Nature of the assay: Counterscreen for Glucocerebrosidase Inhibitors: qHTS Assay for Human alpha-Galactosidase at pH 4.5 (AID 992; active means well fitted curve in the direction sought with a large enough effect; an effect the other way counts as inactive or inconclusive; further: 0% is about no effect). The gist of the method: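 Concentration-response curves (0.7 nM to 77 uM final) were modeled with the Hill equation to give AC50. Reactions: 2 nM enzyme, 80 uM fluorogenic alpha-galactoside, pH 4.5 citric acid buffer, 20 min, room temperature.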
A general note: A counterscreen serves to expose hits that act by an unwanted route or on another target.

Assay [14] has as its target alpha-glucosidase (Oryza sativa, rice) (UniProt Q653V4). Briefly: Counterscreen for Glucocerebrosidase Inhibitors: qHTS Assay for Rice alpha-Glucosidase at pH 5.0 (AID 997; active means well fitted curve in the direction sought with a large enough effect; an effect the other way counts as inactive or inconclusive;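 further: 0% = full activity with enzyme and -100% = basal without enzyme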). The essentials:
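Rice alpha-glucosidase (4 nM final) with 400 uM 4-methylumbelliferyl-alpha-D-glucopyranoside in citrate buffer pH 5.0, 20 min at room temperature, stopped at pH 10; fluorescence 365/440 nm, compounds 0.7 nM–77 uM, AC50 from Hill fits.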

The nature of assay [15]: qHTS Assay for Identification of Small Molecule Agonists for Hypoxia Response Element Signaling Pathway (AID 914; active means well fitted activation curve with a large enough effect in the signal ratio, with a control signal flat, not every such curve was filed as active; the % refers to the signal ratio; further: potency means the concentration at half of the fitted maximal effect). To be noted: ME-180 HRE-bla reporter, beta-lactamase ratio, CoCl2, 17 h; activation: hits give high values. The essentials: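 ME-180 cells carrying an HRE-driven beta-lactamase reporter were treated with compounds in a titration series plus an EC50 level of CoCl2 for 17 h at 37 degrees Celsius; CCF4 readout as the 460nm/530nm ratio gave AC50 values.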

The target in assay [16] is Ubiquitin carboxyl-terminal hydrolase 1 (Homo sapiens) (UniProt O94782). Briefly: Inhibitors of USP1/UAF1: Pilot qHTS (AID 504865; active means well fitted curve in the direction sought with a large enough effect; an effect the other way counts as inactive or inconclusive;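 further: rhodamine fluorescence freed from ubiquitin-rhodamine substrate followed over time; top concentration of the series differs between compounds; on the % scale 0 is the no-effect control and ±100 the full control effect; nearly all actives have a fitted effect of over 35% in size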). The essentials:
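USP1/UAF1 complex (1nM) preincubated with compound 15 min at room temperature, then Ub-Rho substrate (150nM final) added. Fluorescence read kinetically at 480/540 nm, 6 reads every 60 seconds. Buffer: 50mM HEPES pH 7.8, 0.5mM EDTA, 0.1 mg/ml BSA, 1mM TCEP, 0.01% Tween-20.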

Assay [17] addresses Guanine nucleotide-binding protein G(i) subunit alpha-1 (Homo sapiens) (UniProt P63096). Nature of the assay: qHTS Assay for Inhibitors of RGS12 GoLoco Motif Activity (Green Fluorophore) (AID 879; active means well fitted curve in the direction sought with a large enough effect; an effect the other way counts as inactive or inconclusive;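 further: 0% = labeled peptide with Gαi1 and full inhibition = labeled peptide alone without protein; negative values mean loss of peptide binding seen as reduced polarization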). The essentials:
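Fluorescence polarization assay: 50 nM Gαi1 with 10 nM FITC-labeled RGS12 GoLoco peptide in 10 mM Tris pH 7.5, 150 mM NaCl, 0.1 mM GDP, 0.05% NP40, 10 min at room temperature with compound.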

The target in assay [18] is Muscarinic acetylcholine receptor M1 (Rattus norvegicus) (UniProt P08482). Nature of the assay: qHTS Assay for Antagonists of Acetylcholine Muscarinic M1 Receptor: Kinetic Measurement of Intracellular Calcium Response (AID 943; active means well fitted curve in the direction sought with a large enough effect; an effect the other way counts as inactive or inconclusive;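 further: Fluo-4 calcium signal as peak divided by basal fluorescence over 4 min; nearly all actives have a fitted effect of over 75% in size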). The gist of the method:
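Intracellular calcium flux, recorded with Fluo-4 in a kinetic plate reader, served as signal; the response to carbachol at EC80 (100 nM final) was taken as maximal over minimal fluorescence after a 10 min compound pre-incubation in rat M1-CHO cells.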

For assay [19], the target named is Cytochrome P450 2D6 (Homo sapiens) (UniProt P10635). Briefly: qHTS Assay for Inhibitors and Substrates of Cytochrome P450 2D6 (AID 891; active means well fitted curve in the direction sought with a large enough effect; an effect the other way counts as inactive or inconclusive; further: potency means the concentration at half of the fitted maximal effect; nearly all actives have a fitted effect of over 60% in size). The essentials:
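Human CYP2D6 (5 nM) with 30 uM Luciferin-ME EGE (at Km) in 100 mM KPO4, compound preincubated 10 min, then NADPH regeneration system for 60 min at room temperature. Luciferin read by luminescence; normalized to 1.43 uM quinidine.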

Each structure is given as a SMILES string. Unmarked numbers belong to inactive results. Records with an inconclusive call do not appear. The source made the active and inactive calls. Unless noted, the call rests on the fitted dose curve; in most records, active means well fitted curve in either direction with a large enough effect (not every such curve was filed as active); inconclusive means small, poorly fitted or top-dose-only effect, or another doubt; inactive means flat fitted curve, though single readings scatter.

Sequence of 3',5'-cyclic-AMP phosphodiesterase 4B (Homo sapiens) (Q07343 whole entry, looked up): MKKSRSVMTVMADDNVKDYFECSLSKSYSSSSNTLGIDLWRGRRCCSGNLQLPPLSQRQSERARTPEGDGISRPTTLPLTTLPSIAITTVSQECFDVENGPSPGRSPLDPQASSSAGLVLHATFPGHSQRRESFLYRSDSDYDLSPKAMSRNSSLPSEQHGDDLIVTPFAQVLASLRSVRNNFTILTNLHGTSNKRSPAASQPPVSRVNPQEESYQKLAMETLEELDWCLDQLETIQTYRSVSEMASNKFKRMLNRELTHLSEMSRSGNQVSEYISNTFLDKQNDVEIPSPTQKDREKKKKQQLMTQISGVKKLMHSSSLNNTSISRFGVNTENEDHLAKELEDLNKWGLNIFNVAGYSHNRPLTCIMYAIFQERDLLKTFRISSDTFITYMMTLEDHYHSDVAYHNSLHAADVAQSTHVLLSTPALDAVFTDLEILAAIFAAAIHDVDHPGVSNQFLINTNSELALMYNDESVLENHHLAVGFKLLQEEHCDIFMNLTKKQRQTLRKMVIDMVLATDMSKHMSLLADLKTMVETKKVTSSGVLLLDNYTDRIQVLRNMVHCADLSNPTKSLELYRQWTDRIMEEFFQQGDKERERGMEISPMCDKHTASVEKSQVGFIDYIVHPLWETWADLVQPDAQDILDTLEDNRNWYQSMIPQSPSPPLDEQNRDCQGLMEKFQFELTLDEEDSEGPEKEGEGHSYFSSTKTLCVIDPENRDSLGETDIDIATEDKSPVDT
Sequence of Glucocorticoid receptor (Homo sapiens) (P04150 whole entry, looked up): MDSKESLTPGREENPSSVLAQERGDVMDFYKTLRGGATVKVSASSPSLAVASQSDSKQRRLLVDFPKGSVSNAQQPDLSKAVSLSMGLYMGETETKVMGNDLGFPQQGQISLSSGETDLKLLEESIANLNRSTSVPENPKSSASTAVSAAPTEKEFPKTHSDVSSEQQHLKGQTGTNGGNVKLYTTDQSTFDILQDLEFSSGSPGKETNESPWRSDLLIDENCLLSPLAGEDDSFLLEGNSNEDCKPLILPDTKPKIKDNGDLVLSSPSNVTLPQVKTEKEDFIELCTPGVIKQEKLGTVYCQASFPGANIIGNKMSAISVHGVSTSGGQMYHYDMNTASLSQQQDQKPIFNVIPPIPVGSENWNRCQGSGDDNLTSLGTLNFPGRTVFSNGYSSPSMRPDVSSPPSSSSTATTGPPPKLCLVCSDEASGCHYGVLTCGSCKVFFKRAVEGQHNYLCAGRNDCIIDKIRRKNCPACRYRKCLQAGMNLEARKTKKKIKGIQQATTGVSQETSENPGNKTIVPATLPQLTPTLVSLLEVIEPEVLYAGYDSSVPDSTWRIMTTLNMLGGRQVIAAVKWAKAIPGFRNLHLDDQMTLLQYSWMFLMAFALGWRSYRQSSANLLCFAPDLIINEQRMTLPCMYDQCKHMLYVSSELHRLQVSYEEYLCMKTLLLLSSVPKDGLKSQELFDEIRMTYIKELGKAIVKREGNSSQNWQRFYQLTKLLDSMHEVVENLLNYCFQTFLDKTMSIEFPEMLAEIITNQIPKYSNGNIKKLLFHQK
Sequence of Pyruvate kinase PKM (Homo sapiens) (P14618 whole entry, looked up): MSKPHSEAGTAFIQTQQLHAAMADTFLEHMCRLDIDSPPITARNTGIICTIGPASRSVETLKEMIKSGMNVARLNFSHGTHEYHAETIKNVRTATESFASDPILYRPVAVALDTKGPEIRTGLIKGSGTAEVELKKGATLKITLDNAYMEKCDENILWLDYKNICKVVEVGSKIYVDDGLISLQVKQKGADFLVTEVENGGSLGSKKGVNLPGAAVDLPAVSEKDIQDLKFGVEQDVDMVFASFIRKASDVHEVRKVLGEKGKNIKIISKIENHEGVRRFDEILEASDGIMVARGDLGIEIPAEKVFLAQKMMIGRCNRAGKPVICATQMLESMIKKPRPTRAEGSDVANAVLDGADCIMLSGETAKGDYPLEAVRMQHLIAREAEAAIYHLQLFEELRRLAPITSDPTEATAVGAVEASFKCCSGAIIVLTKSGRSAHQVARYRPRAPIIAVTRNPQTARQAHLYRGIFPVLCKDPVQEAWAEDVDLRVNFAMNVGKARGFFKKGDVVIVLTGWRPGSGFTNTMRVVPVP
Sequence of Pyruvate kinase (Leishmania mexicana) (Q27686 2-499 E452W): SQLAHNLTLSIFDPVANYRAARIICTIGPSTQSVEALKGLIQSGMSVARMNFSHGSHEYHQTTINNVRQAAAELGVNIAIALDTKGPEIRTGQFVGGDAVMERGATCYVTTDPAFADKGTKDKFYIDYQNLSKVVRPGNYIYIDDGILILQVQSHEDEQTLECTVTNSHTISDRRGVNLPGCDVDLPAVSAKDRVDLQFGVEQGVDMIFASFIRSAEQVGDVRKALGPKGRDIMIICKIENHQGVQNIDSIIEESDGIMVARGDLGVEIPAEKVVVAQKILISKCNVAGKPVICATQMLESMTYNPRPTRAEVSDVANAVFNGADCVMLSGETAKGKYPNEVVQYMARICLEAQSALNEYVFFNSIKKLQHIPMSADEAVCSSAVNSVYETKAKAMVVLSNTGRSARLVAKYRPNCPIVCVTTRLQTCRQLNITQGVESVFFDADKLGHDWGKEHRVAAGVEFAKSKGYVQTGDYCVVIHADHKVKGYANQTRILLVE
Sequence of Alpha-galactosidase A (Homo sapiens) (P06280 whole entry, looked up): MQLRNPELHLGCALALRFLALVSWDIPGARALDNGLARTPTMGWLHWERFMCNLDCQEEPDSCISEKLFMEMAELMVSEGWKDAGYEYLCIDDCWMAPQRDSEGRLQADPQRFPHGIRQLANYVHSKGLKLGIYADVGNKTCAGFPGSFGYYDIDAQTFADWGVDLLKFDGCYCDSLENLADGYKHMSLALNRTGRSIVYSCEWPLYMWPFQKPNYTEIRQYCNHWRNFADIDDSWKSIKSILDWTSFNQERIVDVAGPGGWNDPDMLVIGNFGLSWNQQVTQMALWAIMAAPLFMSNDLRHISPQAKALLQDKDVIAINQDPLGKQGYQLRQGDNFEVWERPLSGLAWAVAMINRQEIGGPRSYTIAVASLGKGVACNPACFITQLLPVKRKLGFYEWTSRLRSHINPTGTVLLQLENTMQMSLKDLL
Sequence of Muscarinic acetylcholine receptor M1 (Rattus norvegicus) (P08482 whole entry, looked up): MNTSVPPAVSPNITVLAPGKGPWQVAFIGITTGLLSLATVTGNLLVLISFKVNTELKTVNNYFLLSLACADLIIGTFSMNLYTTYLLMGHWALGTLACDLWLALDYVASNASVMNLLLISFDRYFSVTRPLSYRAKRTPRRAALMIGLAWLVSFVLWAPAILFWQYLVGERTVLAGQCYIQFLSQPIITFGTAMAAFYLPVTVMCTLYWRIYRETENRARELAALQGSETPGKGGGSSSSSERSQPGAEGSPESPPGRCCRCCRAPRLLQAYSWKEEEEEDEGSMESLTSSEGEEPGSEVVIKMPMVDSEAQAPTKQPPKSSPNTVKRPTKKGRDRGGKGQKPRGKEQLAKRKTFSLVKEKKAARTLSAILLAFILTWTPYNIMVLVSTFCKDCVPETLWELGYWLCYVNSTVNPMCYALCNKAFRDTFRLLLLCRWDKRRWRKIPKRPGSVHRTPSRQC
Sequence of Cytochrome P450 3A4 (Homo sapiens) (P08684 whole entry, looked up): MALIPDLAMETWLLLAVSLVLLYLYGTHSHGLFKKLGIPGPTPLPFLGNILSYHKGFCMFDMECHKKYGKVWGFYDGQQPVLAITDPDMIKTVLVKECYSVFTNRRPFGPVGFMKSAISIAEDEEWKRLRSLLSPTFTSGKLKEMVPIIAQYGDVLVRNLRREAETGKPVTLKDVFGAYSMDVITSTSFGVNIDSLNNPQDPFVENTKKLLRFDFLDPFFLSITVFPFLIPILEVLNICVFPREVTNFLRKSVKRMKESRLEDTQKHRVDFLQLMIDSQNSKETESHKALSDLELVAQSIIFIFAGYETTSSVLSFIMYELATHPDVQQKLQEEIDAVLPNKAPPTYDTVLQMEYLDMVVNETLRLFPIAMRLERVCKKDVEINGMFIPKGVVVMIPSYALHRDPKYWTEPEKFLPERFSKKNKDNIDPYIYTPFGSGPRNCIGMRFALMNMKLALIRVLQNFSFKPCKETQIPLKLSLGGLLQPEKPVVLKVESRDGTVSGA
Sequence of Cytochrome P450 2D6 (Homo sapiens) (P10635 whole entry, looked up): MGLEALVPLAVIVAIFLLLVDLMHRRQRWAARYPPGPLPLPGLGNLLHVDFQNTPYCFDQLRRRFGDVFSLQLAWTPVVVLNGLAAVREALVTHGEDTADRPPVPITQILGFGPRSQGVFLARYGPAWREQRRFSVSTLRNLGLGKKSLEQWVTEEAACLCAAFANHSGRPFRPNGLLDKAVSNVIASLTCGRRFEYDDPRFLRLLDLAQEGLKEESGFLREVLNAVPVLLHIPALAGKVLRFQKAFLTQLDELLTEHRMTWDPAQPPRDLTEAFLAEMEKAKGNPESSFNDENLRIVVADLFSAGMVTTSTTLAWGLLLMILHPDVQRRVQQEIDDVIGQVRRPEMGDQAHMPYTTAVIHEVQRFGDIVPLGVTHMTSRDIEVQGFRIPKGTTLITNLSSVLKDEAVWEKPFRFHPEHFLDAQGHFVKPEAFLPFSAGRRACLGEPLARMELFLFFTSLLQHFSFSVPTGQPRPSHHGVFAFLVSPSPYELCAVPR
Sequence of Guanine nucleotide-binding protein G(i) subunit alpha-1 (Homo sapiens) (P63096 whole entry, looked up): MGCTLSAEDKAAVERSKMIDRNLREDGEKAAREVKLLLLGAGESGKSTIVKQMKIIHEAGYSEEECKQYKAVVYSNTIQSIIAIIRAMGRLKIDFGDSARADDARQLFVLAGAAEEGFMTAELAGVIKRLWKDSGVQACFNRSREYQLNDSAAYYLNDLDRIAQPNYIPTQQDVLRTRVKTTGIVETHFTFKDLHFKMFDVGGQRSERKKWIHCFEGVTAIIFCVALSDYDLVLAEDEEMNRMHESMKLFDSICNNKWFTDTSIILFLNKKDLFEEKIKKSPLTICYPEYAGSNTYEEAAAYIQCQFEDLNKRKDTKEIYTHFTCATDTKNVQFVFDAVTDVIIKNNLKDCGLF

For `O=C1c2c(O)cc(O)cc2O[C@@H](c2ccc(O)c(O)c2)[C@H]1O`, the activity change, negative = inhibition in [1] was -14.3% [at 38 µM]; in assay [2], 13.3% [at 38 µM]. Moreover, the activity, negative = inhibition in assay [3] is -8.15% [at 38 µM]. The results for the Potency in assay [4], in [5] and in assay [9] were more than 46 µM, more than 46 µM and 1.58 µM (active), respectively. Further, the Potency entry in [6], in [7], in assay [8], in assay [10] and in [11] was “inactive” each time. In addition, the compound was classed as inactive in assay [12], in assay [13] and in assay [14].
Consider `COc1ccc(-n2c(=O)c(CCc3ccccc3)nc3cnc(N4CCNCC4)nc32)cc1`, for which the activity change, negative = inhibition in [1] was 4.61% [at 7.69 µM]; in [2], 7.43% [at 7.69 µM]. In assay [3], the activity, negative = inhibition was 0.474% [at 7.69 µM]. Also, the figures for the Potency in [4], in assay [5] and in [15] were more than 9.22 µM, more than 46 µM and 3.16 µM (active), respectively. In addition, the Potency entry in assay [6] and in [7] was “inactive” throughout.
In the case of `CN(C)C(=O)c1ccc(-c2ccc3ncnc(NC4CC4)c3c2)cc1`, the activity change, negative = inhibition in [1] was -22.9% [at 7.69 µM]; in assay [2] it was 12.3% [at 7.69 µM]. Besides, the activity, negative = inhibition in assay [3] was -3.61% [at 7.69 µM]. For the same compound, the Potency in [4] and in assay [5] was more than 46 µM throughout. The Potency entry in assay [6], in assay [7] and in [16] was “inactive” in each case.
Turning to `CCNC(=O)[C@@H]1O[C@@H](n2cnc3c(N)nc(NCCc4ccc(CCC(=O)O)cc4)nc32)[C@H](O)[C@@H]1O`, the values for the activity change, negative = inhibition in [1] and in assay [2] were -2.01% [at 38 µM] and 4.74% [at 38 µM], respectively. The activity, negative = inhibition in [3] was 22.6% [at 38 µM]. Besides, the Potency in assay [4] and in assay [5] was more than 46 µM each time. In addition, the Potency entry in assay [7], in assay [9], in assay [10], in [18] and in [11] was “inactive” throughout. Further, the outcome in assay [17], in assay [12], in [13] and in [14] was inactive.
`CC(C)(C)c1cc(Br)c(O)c(CN(Cc2cc(C(C)(C)C)cc(Br)c2O)C2CCCCC2)c1`: the activity change, negative = inhibition was 10.4% [at 7.69 µM] in assay [1], 3.39% [at 7.69 µM] in [2] and 19.2% [at 11.4 µM] in assay [6]. The activity, negative = inhibition in [3] is -1.22% [at 7.69 µM]. In addition, the Potency in assay [4] was more than 46 µM; in assay [5], more than 9.22 µM; in assay [19], 0.199 µM (active). The Potency entry in [7] was “inactive”.
`O=P(Cc1nnco1)(c1ccccc1)c1ccccc1`: the activity change, negative = inhibition in assay [1] is -8.6%; in assay [2] it was -9.88%. In assay [3], the activity, negative = inhibition is -0.63%. In assay [4], the Potency is more than 20.6 µM.
